# Measurements from PubChem BioAssay (EPA / NIEHS).
# Inconclusive results are not listed. Some compounds were tested as several samples or in several runs, with calls that do not always agree. Activity calls are given as the source filed them. Rule for the calls: active = hit-call score of the fitted dose curve at least 0.9, where 1 is the maximum; inconclusive = response in the unintended direction; inactive = score below 0.9.
# How the values were obtained:
# [1] = ACEA_ER_AUC_viability: ACEA Biosciences xCELLigence Real-Time Cell Analysis on Estrogen Receptor Agonism for Viability (AID 2283782);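 note: continuous compound exposure with impedance area under curve over 80 h; hit means loss of impedance signal meaning reduced cell growth or viability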
# How it was run: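 T-47D human breast cells in phenol red-free RPMI1640 with 10% charcoal-stripped FBS were dosed with an 8-point 1:4 dilution series from 100 uM top final concentration, in duplicate. Impedance-based growth was followed for 80 h; AUC analysed versus DMSO.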
# [2] = tested on: turtle Estrogen Receptor (ESR1), gene 101933533; experiment: ATG_trERa_XSP1: Attagene TRANS-FACTORIAL Multi-Species (XSP1) HepG2 Assay for turtle Estrogen Receptor (ESR1) (AID 2283781)
# How it was run: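 HepG2 cells transiently transfected with GAL4-UAS reporter units and chimeric NR-Gal4 constructs, dosed for 24 h with 3 nM 6-alpha-fluorotestosterone present. Reporter mRNA was quantified by RT-PCR, fluorescent labelling and capillary electrophoresis, with gain of signal fitted relative to DMSO.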
# [3] = ATG_M_06_XSP1: Attagene TRANS-FACTORIAL Multi-Species (XSP1) HepG2 Assay for M06 Transcription Factor (Internal Marker) (AID 2283790)
# How it was run: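 Transfected HepG2 multi-reporter system treated 24 h in the presence of 3 nM 6-alpha-fluorotestosterone. The M06 internal marker transcript was quantified by RT-PCR with capillary electrophoresis as a background control, and gain of signal was scored versus DMSO.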
# [4] = ATG_M_61_XSP1: Attagene TRANS-FACTORIAL Multi-Species (XSP1) HepG2 Assay for M61 Transcription Factor (Internal Marker) (AID 2283797)
# How it was run: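 HepG2 cells transiently transfected with multiplexed GAL4-driven reporter units, dosed 24 h with 3 nM 6-alpha-fluorotestosterone present. Reporter mRNA quantified by RT-PCR, 6-FAM labelling, HpaI digestion and capillary electrophoresis; internal-marker background control, gain of signal versus DMSO.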
# [5] = STM_H9_NormalizedViability: Cytotoxicity Assessment at 120 hours in the Stemina devTOX quickPredict H9 human embryonic stem cell (hESC)-based Assay (AID 2283784)
# How it was run: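 Pluripotent H9 hESCs were exposed, with chemical and media replaced every 24 h. Viability was read by CellTiter-Fluor fluorescence, background-corrected and normalized to the 0.1% DMSO neutral control per plate. Loss of signal was fitted.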
# [6] = tested on: turtle Androgen Receptor (AR), gene 101947425; experiment: ATG_trAR_XSP1: Attagene TRANS-FACTORIAL Multi-Species (XSP1) HepG2 Assay for turtle Androgen Receptor (AR) (AID 2283786)
# Experimental: (§1) ATG_XSP1_multi-species_TRANS is a cell-based, multiplexed assay created by modifying the existing Attagene TRANS-FACTORIAL system to include a panel of nuclear receptors from some or all the following species: human (Homo sapiens), mouse (Mus musculus), frog (Xenopus laevis), zebrafish (Danio rerio), chicken (Gallus gallus), and turtle (Chrysemys picta). The ECOTOX-FACTORIAL format uses HepG2, a human liver cell line, with measurements taken at 24 hours after chemical dosing in a 24-well plate. Xsp1 included 3 nM 6-alpha-fluorotestosterone to partially stimulate the androgen receptor.ATG_trAR_XSP1 is one of 29 assay components measured or calculated from the ATG_XSP1_multi-species_TRANS assay. It is designed to make measurements of mRNA induction, a form of inducible reporter, as detected with fluorescence intensity signals by Reverse transcription polymerase chain reaction (RT-PCR) and Capillary electrophoresis technology.The assay endpoint ATG_trAR_XSP1 was analyzed in the positive analysis fitting direction relative to DMSO as the negative control and baseline of activity. […] Furthermore, this assay endpoint can be referred to as a primary readout, because this assay has produced multiple assay endpoints where this one serves a reporter gene function. […]
# AR (gene 367) = AR (gene 367) (UniProt P10275); experiment: ACEA_AR_antagonist_80hr: ACEA Biosciences xCELLigence Real-Time Cell Analysis on Androgen Receptor Antagonism for Proliferation (AID 2283787);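 note: 22Rv1 human prostate cancer cells with growth followed by electrical impedance; hits lower the impedance growth signal relative to DMSO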
# AR (gene 367), sequence (P10275 whole entry, looked up): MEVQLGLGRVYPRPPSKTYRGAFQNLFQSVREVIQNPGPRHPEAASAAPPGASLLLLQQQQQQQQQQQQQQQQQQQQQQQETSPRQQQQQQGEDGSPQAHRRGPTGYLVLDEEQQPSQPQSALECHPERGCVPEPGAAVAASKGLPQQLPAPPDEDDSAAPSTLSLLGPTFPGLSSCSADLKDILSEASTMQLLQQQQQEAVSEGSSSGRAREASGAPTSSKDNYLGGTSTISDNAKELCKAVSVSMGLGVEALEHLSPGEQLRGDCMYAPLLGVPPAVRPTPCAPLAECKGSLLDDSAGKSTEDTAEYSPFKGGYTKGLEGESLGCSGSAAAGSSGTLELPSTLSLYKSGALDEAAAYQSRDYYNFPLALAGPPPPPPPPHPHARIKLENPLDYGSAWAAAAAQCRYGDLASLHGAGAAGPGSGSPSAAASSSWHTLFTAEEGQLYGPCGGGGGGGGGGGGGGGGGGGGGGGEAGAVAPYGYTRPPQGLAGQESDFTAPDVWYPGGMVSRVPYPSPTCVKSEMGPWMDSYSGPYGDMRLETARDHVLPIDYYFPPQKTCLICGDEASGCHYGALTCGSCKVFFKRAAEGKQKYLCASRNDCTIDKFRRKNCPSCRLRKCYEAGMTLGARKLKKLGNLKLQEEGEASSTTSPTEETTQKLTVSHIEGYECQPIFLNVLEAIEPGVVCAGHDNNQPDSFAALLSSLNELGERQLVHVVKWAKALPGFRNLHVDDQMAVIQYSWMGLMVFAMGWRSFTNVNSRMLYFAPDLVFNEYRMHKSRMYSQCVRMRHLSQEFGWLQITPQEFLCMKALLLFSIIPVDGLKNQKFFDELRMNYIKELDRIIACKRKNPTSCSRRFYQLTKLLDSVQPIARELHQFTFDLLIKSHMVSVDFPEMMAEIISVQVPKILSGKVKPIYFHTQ
# How it was run: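 Impedance readout (RT-CES), 80 h post-dose; loss-of-signal vs DMSO baseline. 22Rv1 cells in assay medium. Compounds: 8-pt 1:4 series, max 100 uM final, up to 0.5% DMSO; n = 2.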
# [7] = molecular target: Estrogen receptor beta (Homo sapiens) (UniProt Q92731); experiment: ATG_hERb_XSP1: Attagene TRANS-FACTORIAL Multi-Species (XSP1) HepG2 Assay for human Estrogen Receptor (ESR2) (AID 2283788)
# Estrogen receptor beta (Homo sapiens), sequence (Q92731 whole entry, looked up): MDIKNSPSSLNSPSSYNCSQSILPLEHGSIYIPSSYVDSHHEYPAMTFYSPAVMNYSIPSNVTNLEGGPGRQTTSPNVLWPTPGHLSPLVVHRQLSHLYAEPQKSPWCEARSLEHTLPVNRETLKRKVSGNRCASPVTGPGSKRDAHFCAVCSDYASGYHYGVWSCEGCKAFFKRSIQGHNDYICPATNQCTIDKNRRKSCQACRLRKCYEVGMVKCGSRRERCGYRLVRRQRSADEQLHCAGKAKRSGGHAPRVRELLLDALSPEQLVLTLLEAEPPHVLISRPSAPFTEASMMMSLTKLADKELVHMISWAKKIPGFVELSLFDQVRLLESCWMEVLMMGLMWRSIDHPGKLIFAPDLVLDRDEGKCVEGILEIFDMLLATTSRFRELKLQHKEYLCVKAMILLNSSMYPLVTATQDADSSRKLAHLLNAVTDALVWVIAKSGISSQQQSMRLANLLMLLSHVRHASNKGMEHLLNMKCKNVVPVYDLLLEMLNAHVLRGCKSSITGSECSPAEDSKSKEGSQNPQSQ
# Experimental: as §1, with “receptor.ATG_hERb_XSP1” for “receptor.ATG_trAR_XSP1”, “ATG_hERb_XSP1” for “ATG_trAR_XSP1”
# [8] = molecular target: GAL4 Transcription Factor (Internal Marker), GAL4 (gene 855828) (UniProt P04386); experiment: ATG_GAL4_XSP1: Attagene TRANS-FACTORIAL Multi-Species (XSP1) HepG2 Assay for GAL4 Transcription Factor (Internal Marker) (AID 2283789)
# GAL4 Transcription Factor (Internal Marker), GAL4 (gene 855828), sequence (P04386 whole entry, looked up, the tested form may be a part): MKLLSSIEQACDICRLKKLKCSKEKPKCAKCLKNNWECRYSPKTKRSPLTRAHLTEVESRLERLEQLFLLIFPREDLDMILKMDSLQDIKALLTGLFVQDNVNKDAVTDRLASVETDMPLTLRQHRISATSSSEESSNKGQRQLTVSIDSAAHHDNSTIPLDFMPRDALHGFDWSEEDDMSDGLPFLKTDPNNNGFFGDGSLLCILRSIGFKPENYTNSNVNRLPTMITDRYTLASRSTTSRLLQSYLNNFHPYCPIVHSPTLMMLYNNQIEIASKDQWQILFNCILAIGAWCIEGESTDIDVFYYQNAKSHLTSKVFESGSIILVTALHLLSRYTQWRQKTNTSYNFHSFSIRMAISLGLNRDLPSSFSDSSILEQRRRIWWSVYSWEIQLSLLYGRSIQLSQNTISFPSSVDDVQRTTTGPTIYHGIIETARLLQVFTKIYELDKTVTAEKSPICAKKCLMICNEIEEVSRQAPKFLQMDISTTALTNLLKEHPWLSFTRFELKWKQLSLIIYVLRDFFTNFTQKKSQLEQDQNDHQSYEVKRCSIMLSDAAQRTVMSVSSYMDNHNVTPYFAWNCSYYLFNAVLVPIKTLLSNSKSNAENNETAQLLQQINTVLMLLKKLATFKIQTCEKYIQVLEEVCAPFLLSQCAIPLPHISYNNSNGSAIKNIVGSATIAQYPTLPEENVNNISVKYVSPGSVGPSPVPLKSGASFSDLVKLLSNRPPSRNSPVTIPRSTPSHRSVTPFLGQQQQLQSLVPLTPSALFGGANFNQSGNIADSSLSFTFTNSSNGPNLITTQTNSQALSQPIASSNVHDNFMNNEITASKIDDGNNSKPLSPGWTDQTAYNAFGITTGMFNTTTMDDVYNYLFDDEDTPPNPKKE
# Experimental: as §1, with “receptor.ATG_GAL4_XSP1” for “receptor.ATG_trAR_XSP1”, “technology.This” for “technology.The”, “endpoint, ATG_GAL4_XSP1,” for “endpoint ATG_trAR_XSP1”, “secondary” for “primary”, “background control” for “reporter gene”
structure (smiles),measurement,setting,value
CCCCCCCC[Si](OCC)(OCC)OCC,AC50,[1],89.3 µM (active)
same,outcome,[1],inactive
c1ccc2ccccc2c1,outcome,[1],inactive
O=C=NCCCCCCN=C=O,outcome,[1],inactive
O=c1ccc2ccccc2o1,outcome,[1],inactive
O=C1O[C@H]([C@@H](O)CO)C(O)=C1O,outcome,[1],inactive
O=C(O)c1ccccc1-n1cc(C(=O)O)c(=O)c2cc(Nc3c(F)cc(F)cc3Cl)c(Cl)cc21,outcome,[1],inactive
c1ccc2n[nH]nc2c1,outcome,[1],inactive
CC/C(=C(/CC)c1ccc(O)cc1)c1ccc(O)cc1,AC50,[2],0.0379 nM (active)
same,AC50,[1],50 µM (active)
same,outcome,[1],inactive
same,outcome,[3],inactive
same,outcome,[4],inactive
CCCCCCCCCCCO,AC50,[1],50 µM (active)
Cc1c2ccccc2c(C)c2c1ccc1ccccc12,AC50,[2],15700 nM (active)
same,AC50,[1],20.1 µM (active)
same,outcome,[5],inactive
same,outcome,[6],inactive
same,AC50,AR (gene 367),46.5 µM (active)
same,outcome,[7],inactive
same,outcome,[8],inactive
same,outcome,[3],inactive
same,outcome,[4],inactive
CC1(C)NC(=O)N(c2ccc([N+](=O)[O-])c(C(F)(F)F)c2)C1=O,outcome,[1],inactive
O=C(OCCCCCCOC(=O)c1ccccc1)c1ccccc1,outcome,[1],inactive
CCCCCCCCCCCCO,AC50,[1],68.3 µM (active)
CCO[Si](CCCNC(N)=O)(OCC)OCC,outcome,[1],inactive
C[C@]12CC[C@@H]3c4ccc(O)cc4CC[C@H]3[C@@H]1CCC2=O,AC50,[2],3.09 nM (active)
same,outcome,[3],inactive
same,outcome,[4],inactive
O=CCCCC=O,AC50,[1],40 µM (active)
CCCCCCCCOc1ccc(C(=O)c2ccccc2)c(O)c1,outcome,[1],inactive
CC[C@@H]1C[C@H](N(Cc2cc(C(F)(F)F)cc(C(F)(F)F)c2)C(C)=O)c2cc(C(F)(F)F)ccc2N1C(=O)OC(C)C,AC50,[1],3.79 µM (active)
CC[C@H](NC(=O)c1cc(F)ccc1NS(=O)(=O)c1cccc2cccnc12)c1ccccc1,outcome,[1],inactive
Cc1cc2c(cc1C(F)(F)F)N(C(=O)Nc1ccc(Oc3cccnc3C)nc1)CC2,AC50,[1],15.6 µM (active)
CCN(Cc1cccc(S(=O)(=O)O)c1)c1ccc(C(=C2C=CC(=[N+](CC)Cc3cccc(S(=O)(=O)O)c3)C=C2)c2ccccc2S(=O)(=O)[O-])cc1,outcome,[1],inactive
CC(C)(O)c1ccc(CNC(=O)c2cccnc2Oc2ccc3nonc3c2)cc1,outcome,[1],inactive
CCCCCc1ccc(N)cc1,AC50,[1],50 µM (active)
same,outcome,[1],inactive
CCCOC(=O)c1cc(O)c(O)c(O)c1,outcome,[1],inactive
Clc1ccccc1C(c1ccccc1)(c1ccccc1)n1ccnc1,AC50,[1],27.6 µM (active)
O=c1[nH]sc2ccccc12,AC50,[1],14.9 µM (active)
Cc1cccc2ccccc12,outcome,[1],inactive
CCCC(=O)OCCC(C)C,outcome,[1],inactive
CCN(CC)C(=O)c1cc(S(=O)(=O)Cc2ccccc2)c(N2CCC(c3ccccc3)CC2)cc1N(CC)CCN(C)C,AC50,[1],4.19 µM (active)
Oc1ccccc1,outcome,[1],inactive
Cc1ncc(CO)c(CO)c1O,outcome,[1],inactive
CC(C)(c1cc(Br)c(O)c(Br)c1)c1cc(Br)c(O)c(Br)c1,outcome,[2],inactive
same,AC50,[1],73.3 µM (active)
same,outcome,[5],inactive
same,outcome,[6],inactive
same,outcome,[7],inactive
same,outcome,[8],inactive
same,outcome,[3],inactive
same,outcome,[4],inactive
